Hits are enriched below; roughly 19% of the tested compounds scored in any of these assays.
TDP1 cell noCPT = qHTS for Inhibitors of human tyrosyl-DNA phosphodiesterase 1 (TDP1): qHTS in cells in absence of CPT; DT40 Tdp1-/- hTDP1 cells, no CPT, ATP luminescence, 48 h; Potency, µM (highest dose often 46.2 µM), inactives show at the highest dose activity change, negative = growth inhibition, hits mostly inhibitors; actives 15% (n = 420,000); note: nearly all actives have a fitted effect of over 55% in size
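Growth kinetics read by CellTiter-Glo luminescence after ≥48 hr at 37 °C. Cells: DT40 Tdp1-/- stably carrying human TDP1, 400 per well, compound exposure in the absence of CPT (DMSO vehicle).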
TDP1 cell CPT = growth inhibition of DT40 Tdp1-/-;hTDP1 cells with camptothecin (screen for TDP1 inhibitors) | chicken DT40 Tdp1-/-;hTDP1 cells + 20 nM CPT, ATP luminescence, 48 h | Potency, µM (highest dose often 46.2 µM), for inactives: top-dose activity change, negative = growth inhibition, actives largely listed as inhibitors | actives 12% (n = 420,000) | AID 686979; note: nearly all actives have a fitted effect of over 55% in size
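Cell growth measured by CellTiter-Glo luminescence after a minimum 48 h, 37 C compound exposure with 20 nM CPT in Tdp1-knockout DT40 cells stably expressing hTDP1, seeded 400/well; qHTS titration format.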
Gal4-VP16 FLuc = inhibits Gal4-VP16 luciferase reporter, ROR gamma counter-screen; Drosophila S2 Gal4-VP16 UAS-luciferase, luminescence, 20 h; Potency, µM (series often up to 53.6 µM), inactives show at the top dose activity, negative = inhibition, usual class: inhibitors; actives 3.5% (n = 310,000);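 note: Gal4-VP16 expression switched on by copper sulfate through the metallothionein promoter; nearly all actives have a fitted effect of over 50% in size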
TDP1 inh = blocks human tyrosyl-DNA phosphodiesterase 1; actives 0.28% (n = 350,000); Potency, µM (highest dose often 130 µM), for the others: top-dose activity change, negative = inhibition, hits mostly inhibitors; recombinant TDP1, AlphaScreen DNA substrate cleavage; AID 485290; note: nearly all actives have a fitted effect of over 40% in size
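Compounds were preincubated with Tdp1 (1 nM final) for 15 min at room temperature before substrate (15 nM final) started a 5 min reaction; beads (10 ug/ml final) were then added for 10 min before AlphaScreen detection.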
RORg inh = blocks mouse ROR gamma transcriptional activity | P51450 | Drosophila S2 Gal4-RORgamma UAS-luciferase reporter, 20 h | Potency, µM (series often up to 53.6 µM), for the others: at the highest dose activity change, negative = inhibition, most hits filed as inhibitors | actives 5.4% (n = 310,000) | AID 2551; note: nearly all actives have a fitted effect of over 60% in size
Target sequence (P51450 whole entry, looked up, the tested form may be a part): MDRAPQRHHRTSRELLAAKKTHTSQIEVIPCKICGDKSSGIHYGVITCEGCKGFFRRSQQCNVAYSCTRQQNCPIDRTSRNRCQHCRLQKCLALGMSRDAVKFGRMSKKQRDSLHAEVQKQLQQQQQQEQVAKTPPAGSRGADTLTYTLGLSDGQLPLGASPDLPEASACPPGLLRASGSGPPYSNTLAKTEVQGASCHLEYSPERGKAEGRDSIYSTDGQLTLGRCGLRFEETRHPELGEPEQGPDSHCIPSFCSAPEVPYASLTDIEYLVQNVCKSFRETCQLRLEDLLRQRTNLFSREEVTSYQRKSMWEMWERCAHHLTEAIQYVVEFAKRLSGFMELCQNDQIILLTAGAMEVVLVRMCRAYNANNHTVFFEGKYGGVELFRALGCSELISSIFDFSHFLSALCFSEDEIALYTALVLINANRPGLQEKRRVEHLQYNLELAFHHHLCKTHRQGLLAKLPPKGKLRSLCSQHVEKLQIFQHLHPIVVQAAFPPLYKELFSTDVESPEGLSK
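Using a luciferase readout, inhibitors were identified by reduced reporter activity in Drosophila cells coexpressing a copper-inducible Gal4–ROR gamma fusion and UAS-driven Photinus luciferase, incubated 20 hr after 700 uM copper sulfate.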
An asterisk follows results filed as active; ? = inconclusive; · = no result given; [ ] = remark or other dose. Calls come from the whole dose curve; as a rule, active = well fitted curve in the direction sought with a large enough effect; inconclusive = small, poorly fitted or top-dose-only effect, or another doubt; inactive = no such curve, though single readings can be large; an effect the other way counts as inactive or inconclusive. % is set by controls: 0 for no effect and ±100 for the full control effect; potency is the fitted concentration of half-maximal effect.

SMILES	TDP1 cell noCPT	TDP1 cell CPT	Gal4-VP16 FLuc	TDP1 inh	RORg inh
COc1ccc(-n2cc(CNCC3CCOCC3)c(-c3cccc(F)c3)n2)cc1	16µM*	?	-10%	6%	0%
COc1cccc(/C=N/NC(=O)C(C)n2nc(C)c([N+](=O)[O-])c2C)c1O (stereo not given)	1µM*	0.92µM*	0.04µM*	8%	0.18µM*
Cn1cc(CN2CCCC(C(=O)c3cc(F)ccc3F)C2)c2ccccc21 (stereo not given)	16µM*	?	11%	6%	3%
COc1ccc(-c2nc(CN3CCCCC3CCc3ccccn3)c(C)o2)cc1 (stereo not given)	?	6%	4%	0%	-34%
CCOc1ccccc1NC(=O)CSc1ccc2nc(-c3ccccc3)cn2n1	21µM*	?	·	0%	·
Cc1cccc(CN2CCN(C(c3ccccc3)c3ccc(Cl)cc3)CC2)c1 (stereo not given)	7.3µM*	?	?	3%	?
CC(=O)NC(C)c1cc(F)c2cccnc2c1O (stereo not given)	·	·	·	-1%	·
CCOC(=O)N1CCN(C(=O)c2ccc3nc(N4CCC(C)CC4)sc3c2)CC1	?	?	?	4%	3%
COc1ccc(CNC(=O)c2oc3c(c2C)-c2nn(Cc4ccccc4Cl)cc2CC3)cc1	23µM*	?	·	-5%	·
COC(=O)C1=C(C)N(c2cc(Cl)cc(Cl)c2)C(=O)C1	8.2µM*	7.3µM*	1%	1%	?
C=CCOc1cccc(C(=O)NC(c2ccccc2)C(C)C)c1 (stereo not given)	-20%	19%	-10%	-3%	22%
COC(=O)c1ccccc1NC(=O)C1CCCN(S(=O)(=O)c2ccc(OC)cc2)C1 (stereo not given)	12µM*	18µM*	-5%[0.365 µM]	3%	20%
COc1cc(-c2cnc3c(NC=O)cc(-c4cccc(NC(C)=O)c4)cn23)cc(OC)c1OC	0.52µM*	0.52µM*	·	·	·
Cc1ccc(NC(=O)C(Cc2ccccc2)NS(=O)(=O)c2ccc3c(c2)oc(=O)n3C)c(Cl)c1 (stereo not given)	4%	4%	·	-1%	·
Oc1ccc2ccccc2c1C=NCc1cn2ccsc2n1	-13%	-19%	13µM*	8%	?
C=CCOc1ccccc1CNc1ccc2[nH]c(=O)[nH]c2c1	21µM*	?	-7%	3%	7%
CCCc1nc(SCC(=O)Nc2cc(C)on2)c2c(=O)n(C)c(=O)n(C)c2n1	?	?	4%	1%	0%
Cc1c(OC(C)C(=O)NCc2ccccn2)ccc2c3c(c(=O)oc12)CCCC3 (stereo not given)	?	13µM*	-21%	6%	40%
Cc1ccc(NC(=O)CN(C)C(=O)COc2ccccc2-c2ccccc2)cc1	15µM*	-29%	·	1%	·
O=C(Nc1cccc(S(=O)(=O)N2CCOCC2)c1)c1cn(-c2ccccc2)nc1-c1ccc(F)cc1	?	?	2%	0%	?
COc1ccc(CNC(=O)Cc2ccc(NC(=O)C3=C(C)OCCS3)cc2)cc1	2.1µM*	2.3µM*	?	·	?
COCC1CCN(Cc2nc(-c3ccc(OC)cc3)no2)CC1	-25%	-1%	2%	-3%	2%
CC(C)(C)OC(=O)N1CCC(c2c(C(=O)NCCN3CCC(Cc4ccccc4)CC3)cnn2-c2cccc(Cl)c2)CC1	3.7µM*	5.8µM*	·	5%	·
Cc1cn([C@H]2C[C@H](O)[C@@H](CNCc3cccn3-c3ccncc3)O2)c(=O)[nH]c1=O	-15%	-12%	·	·	·
COC(=O)c1cccc(-n2cnnn2)c1	-1%	-9%	-4%	4%	-5%
Cc1ccc(NC(=O)C(C)Oc2ccccc2)cc1S(=O)(=O)N1CCCCCC1 (stereo not given)	23µM*	?	·	-3%	·
Cc1c(Cl)cccc1NC(=O)CCNC(=O)N1CC(=O)Nc2ccccc21	1%	-22%	-5%	-3%	9%
